# Calls of active or inactive are those of the source. Rule for the calls: active = hit-call score of the fitted dose curve at least 0.9, where 1 is the maximum; inactive = score below 0.9.
# Target: Hepatocyte nuclear factor 6 (Homo sapiens) (UniProt Q9UBC0)
# Test: ATG_HNF6_CIS: Attagene CIS-FACTORIAL HepG2 Assay for human Hepatocyte Nuclear Factor 6 (HNF6) (AID 2282952)
# Conditions: HepG2 Attagene cis-factorial HNF6 reporter transcription; actives raise or lower the signal
# Method: ATG_CIS is a cell-based, multiplexed-readout assay that uses HepG2, a human liver cell line, with measurements taken at 24 hours after chemical dosing in a 24-well plate.ATG_HNF6_CIS is one of 52 assay component(s) measured or calculated from the ATG_CIS assay. It is designed to make measurements of mRNA induction, a form of inducible reporter, as detected with fluorescence intensity signals by Reverse transcription polymerase chain reaction (RT-PCR) and Capillary electrophoresis technology.Data from the assay component ATG_HNF6_CIS was analyzed into 1 assay endpoint. This assay endpoint, ATG_HNF6_CIS, was analyzed with bidirectional fitting relative to DMSO as the negative control and baseline of activity. Using a type of inducible reporter, measures of mRNA for gain or loss-of-signal activity can be used to understand the reporter gene at the transcription factor-level as they relate to the gene ONECUT1. Furthermore, this assay endpoint can be referred to as a primary readout, because this assay has produced multiple assay endpoints where this one serves a reporter gene function. To generalize the intended target to other relatable targets, this assay endpoint is annotated to the dna binding intended target family, where the subfamily is homeobox protein.
# Human liver HepG2 cells are transiently transfected with multiple reporter transcription units (MRTUs) in 6-well plates using FuGene 6 reagent (Roche; 3 ml FuGene/1 mg DNA). The MRTU constructs are regulated by a cis-regulating element (promoter). […] A major difference between the CIS and TRANS system is that in CIS activities of endogenous TFs are measured, whereas the TRANS assay evaluates changes in activities of exogenous, chimeric NR-Gal4 proteins. […] At the end of 24 hour incubation, total RNA was isolated using TriZol reagent (Invitrogen). The isolated RNA is then reverse-transcribed using oligo(dT) primer and Mo-MLV reverse transcriptase (Invitrogen) with DNAse I (Ambion) treatment for 30 min. The one-tenth of the produced cDNA was amplified by PCR using Taq DNA polymerase (Invitrogen) and two reporter sequence-specific primers. The PCR products were fluorescently labeled by primer extension with 6-arboxyfluorescein (6-FAM) 5'-labeled reporter sequence-specific primer (2 min at 95 C, 20 s at 68 C and 10 min at 72 C) and these products were digested with 5U of HpaI (New England Biolabs) for 2h at 37 C. The fragments were purified using Qiaquick PCR columns (Qiagen), analyzed on an ABI 3130xL genetic analyzer (Applied Biosystems) with peak positions identified by using a set of X-rhodamine (ROX)-labeled MapMarker1000 molecular weight standards (BioVentures). The raw capillary electrophoresis data was processed using Attagraph software (Attagene).
# Chain of Hepatocyte nuclear factor 6 (Homo sapiens) (Q9UBC0 whole entry, looked up): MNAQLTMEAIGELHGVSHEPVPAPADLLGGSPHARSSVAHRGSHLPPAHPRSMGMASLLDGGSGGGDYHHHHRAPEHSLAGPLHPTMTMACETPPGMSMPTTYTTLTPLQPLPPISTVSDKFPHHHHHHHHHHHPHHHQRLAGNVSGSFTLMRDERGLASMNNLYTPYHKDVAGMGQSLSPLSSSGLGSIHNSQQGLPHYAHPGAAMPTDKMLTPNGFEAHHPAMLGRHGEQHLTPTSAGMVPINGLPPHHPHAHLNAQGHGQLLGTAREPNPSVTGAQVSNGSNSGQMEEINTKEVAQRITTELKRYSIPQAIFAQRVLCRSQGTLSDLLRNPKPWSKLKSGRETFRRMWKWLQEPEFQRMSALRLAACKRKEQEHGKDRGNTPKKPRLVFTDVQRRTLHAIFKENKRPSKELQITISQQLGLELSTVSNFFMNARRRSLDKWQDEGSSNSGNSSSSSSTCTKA
row,SMILES,outcome
1,Cc1ccc(N(SC(F)(Cl)Cl)S(=O)(=O)N(C)C)cc1,inactive
2,Nc1ccc(-c2ccc(N)c(N)c2)cc1N,inactive
3,Nc1c(Cl)c(Cl)c(Cl)c(Cl)c1Cl,inactive
4,C=CC(=O)OCCCCOC(=O)C=C,inactive
5,COc1cc(OC)nc(Oc2cccc(Oc3nc(OC)cc(OC)n3)c2C(=O)O)n1,inactive
6,C[N+](C)=CCl,inactive
7,N#Cc1cc(I)c(O)c(I)c1,inactive
8,O=C(CCN1CC1)OCC(CO)(COC(=O)CCN1CC1)COC(=O)CCN1CC1,inactive
9,C[N+](=O)[O-],inactive
10,O=C(O)CCl,inactive
11,CCc1cccc(C)c1N(C(=O)CCl)[C@@H](C)COC,inactive
12,CCOP(=O)(OCC)Oc1ccc([N+](=O)[O-])cc1,inactive
13,CCOP(=O)(OCC)OCC,inactive
14,O=[N+]([O-])c1ccc(Cl)cc1,inactive
15,O=c1c2ccccc2c(=O)c2c1cc(Cl)c1[nH]c3c([nH]c12)c(Cl)cc1c(=O)c2ccccc2c(=O)c13,inactive
16,CSc1nc(N=[N+]=[N-])nc(NC(C)C)n1,inactive
17,CC(C)c1ccc(O)cc1,inactive
18,O=C(O)CCCc1ccc(N(CCCl)CCCl)cc1,inactive
19,Cc1ccc(OP(=O)(Oc2ccc(C)cc2)Oc2ccc(C)cc2)cc1 (tested in a mixture with another compound),inactive
20,CN1C[C@H](C(=O)N[C@]2(C)O[C@@]3(O)[C@@H]4CCCN4C(=O)[C@H](Cc4ccccc4)N3C2=O)C=C2c3cccc4[nH]cc(c34)C[C@H]21,inactive

row,SMILES,outcome
1,CC(C)C#N,inactive
2,O=[N+]([O-])C=Cc1ccccc1,inactive
3,CCC(C)(C)O,inactive
4,Nc1ccccc1C(=O)Oc1ccc2ccccc2c1,inactive
5,Nc1ccccc1,inactive
6,C=Cc1cccc(CCl)c1,inactive
7,S=c1[nH]c2ccccc2[nH]1,inactive
8,O=P1(NCCCl)OCCCN1CCCl (stereo not given),inactive
9,N#CC(c1ccccc1)c1ccccc1,inactive
10,BrCBr,inactive
11,COC(=O)c1ccccc1S(=O)(=O)NC(=O)Nc1nc(C)cc(C)n1,inactive
12,[Cl-].[Cl-].[Cl-].[Yb+3],inactive
13,C=CCN(CC=C)C(=O)C(Cl)Cl,inactive
14,CCCC=NO,inactive
15,C[C@]12CC[C@H]3[C@@H](CC[C@@]45O[C@@H]4C(O)=C(C#N)C[C@]35C)[C@@H]1CC[C@@H]2O,inactive
16,CCc1cc(C)cc(CC)c1-c1c(OC(=O)C(C)(C)C)n2n(c1=O)CCOCC2,inactive
17,CC1OC(C)OC(C)O1 (stereo not given),inactive
18,CCOP(O)OCC,inactive
19,CC1(C)CC(=O)CC(C)(C)N1[O],inactive
20,CC(C)(c1cc(Cl)c(O)c(Cl)c1)c1cc(Cl)c(O)c(Cl)c1,inactive

# — PubChem BioAssay (EPA / NIEHS)
